# This is one part of a sample in which hits are shown more often than they occur.
# miR122 inh = miR-122 sensor activation. AID 623901. hit rate 0.14% among 340,000. activation, % at 12.5 µM. Huh7 psiCHECK-miR122 Renilla luciferase sensor, 48 h;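 active means mean activation of 30% or more, with every replicate also reaching 30%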;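 further: 0% = median of neutral control wells and 100% = median of positive control wells; higher luciferase signal means stronger suppression of miR-122 activity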
# * = called active by the depositor.
SMILES,miR122 inh
C[C@H]1CN([C@@H](C)CO)C(=O)c2cc(-c3cccc(F)c3)cnc2O[C@H]1CN(C)C(=O)c1ccccn1,7
C[C@H](CO)N1C[C@H](C)[C@H](CN(C)Cc2ccccn2)Oc2cc(-c3cccnc3)ccc2S1(=O)=O,8
COc1cccc(NC(=O)N(C)C[C@H]2Oc3cc(C#Cc4ccccc4)ccc3S(=O)(=O)N([C@H](C)CO)C[C@@H]2C)c1,-19
COc1cccc(-c2cnc3c(c2)C(=O)N([C@H](C)CO)C[C@H](C)[C@H](CN(C)Cc2cccnc2)O3)c1,-4
Cc1ccccc1-c1ccc([C@@H]2[C@@H](CO)N3CCCCN(C(=O)Nc4ccc(F)cc4)C[C@@H]23)cc1,31*
Cc1ccccc1OCC(O)CNC1CCC(NCC(O)COc2ccccc2C)CC1 (stereo not drawn),31*
Cc1cc2[nH]c3c4ccccc4nc(C)c3c2cc1C,72*
CO[C@@H]1CN(C)C(=O)c2ccc(NC(=O)Nc3cccc(F)c3)cc2OC[C@@H](C)N(C)C[C@@H]1C,0
CCCC(=O)Nc1ccc2c(c1)C(=O)N(C)C[C@@H](OC)[C@@H](C)CN[C@@H](C)CO2,0
C[C@@H]1CN([C@@H](C)CO)S(=O)(=O)c2ccc(C#CCC3CCCC3)cc2O[C@@H]1CN(C)C(=O)CN(C)C,7
C[C@H]1CN([C@@H](C)CO)C(=O)c2cc(C#Cc3ccccc3F)cnc2O[C@@H]1CN(C)S(=O)(=O)c1ccccc1,2
COc1cccc(CNC(=O)C[C@@H]2CC[C@H]3[C@H](COc4ccc(NS(=O)(=O)c5ccccc5F)cc4C(=O)N3C)O2)c1,37*
C[C@H](CO)N1C[C@H](C)[C@H](CN(C)C(=O)Cc2ccccn2)Oc2ncc(-c3cccc(C(=O)N(C)C)c3)cc2C1=O,-5
CCC(=O)N(C)C[C@@H]1Oc2cc(-c3cccnc3)ccc2S(=O)(=O)N([C@@H](C)CO)C[C@H]1C,-19
COc1cccc(C(=O)N2C[C@H]3[C@@H](c4ccccc42)[C@@H](CO)N3C(=O)c2ccc(F)cc2)c1,-229
CNC[C@@H]1Oc2cc(C#Cc3cccc(F)c3)ccc2S(=O)(=O)N([C@@H](C)CO)C[C@H]1C,2
C[C@H](CO)N1C[C@H](C)[C@@H](CN(C)Cc2ccncc2)Oc2ncc(C#Cc3cccnc3)cc2C1=O,4
CC1CCCC(NC(=O)COC(=O)c2ccccc2NC(=O)c2ccco2)C1C (stereo not drawn),-171
CNC[C@@H]1Oc2cc(C#C[C@H](C)O)ccc2S(=O)(=O)N([C@@H](C)CO)C[C@@H]1C,5
CC(=O)N(C)C[C@H]1[C@H](c2ccc(-c3cccnc3)cc2)[C@@H](CO)N1C(=O)C1CC1,-125
CCCNC(=O)Nc1ccc2c(c1)C(=O)N(C)[C@@H]1CC[C@H](CC(=O)NCC3CCCCC3)O[C@H]1CO2,33*
C[C@H](CO)N1C[C@H](C)[C@H](CN(C)Cc2ccc3c(c2)OCO3)Oc2ncc(Br)cc2C1=O,-3
COCC(=O)N(C)C[C@@H]1Oc2cc(C#CC3CC3)ccc2S(=O)(=O)N([C@@H](C)CO)C[C@@H]1C,2
C[C@H](CO)N1C[C@H](C)[C@H](CN(C)C(=O)Cc2ccccn2)Oc2cc(C#C[C@@H](C)O)ccc2S1(=O)=O,6
COc1ccc(OC)c(Nc2cc(C)nc3nc(C)nn23)c1,-107
SMILES,miR122 inh
COc1cccc(C#Cc2ccc3c(c2)O[C@H](CN(C)C(C)=O)[C@H](C)CN([C@H](C)CO)S3(=O)=O)c1,5
C/C=C/c1ccc([C@@H]2[C@@H](CN(C(=O)COC)C(C)C)N(C(C)=O)[C@H]2CO)cc1,50*
C[C@@H]1CN([C@H](C)CO)C(=O)c2cc(/C=C/c3ccccc3)cnc2O[C@H]1CN(C)Cc1ccccc1F,-31
COc1ccccc1-c1cnc2c(c1)C(=O)N([C@@H](C)CO)C[C@@H](C)[C@H](CN(C)Cc1ccccc1)O2,-1
C[C@H]1CN([C@@H](C)CO)C(=O)c2cc(-c3ccccc3)cnc2O[C@H]1CN(C)C(=O)Nc1ccc2c(c1)OCO2,-3
CO[C@@H]1CN(C)C(=O)c2ccc(NC(C)=O)cc2OC[C@@H](C)N(C(=O)c2ccccc2F)C[C@H]1C,35*
C[C@H](CO)N1C[C@H](C)[C@H](CN(C)Cc2cccnc2)Oc2cc(C#C[C@@H](C)O)ccc2S1(=O)=O,7
C[C@@H]1CN([C@@H](C)CO)S(=O)(=O)c2ccc(/C=C/c3ccccc3)cc2O[C@@H]1CN(C)C(=O)Nc1cccc(F)c1,-35
C[C@@H]1CN([C@H](C)CO)C(=O)c2cc(-c3ccccc3F)cnc2O[C@@H]1CN(C)C(=O)NC1CCCCC1,-6
COc1ccc2[nH]c(C(=O)O)c(NS(=O)(=O)c3ccc(Cl)s3)c2c1,40*
O=C(Nc1ccc(N2CCOCC2)c(S(=O)(=O)Nc2cc(Cl)ccc2Cl)c1)c1cccnc1,-325
C[C@H]1CN([C@@H](C)CO)C(=O)c2cccc(NC(=O)c3ccncc3)c2O[C@@H]1CN(C)CC1CCCCC1,-91
Cc1ccc(-c2ccc3c(c2)O[C@H](CN(C)Cc2cncnc2)[C@H](C)CN([C@@H](C)CO)S3(=O)=O)cc1,57*

# Screening data from PubChem BioAssay.
